# L929 necroptosis: blocks zVAD induced death of L929 cells. L929 zVAD necroptosis rescue, ATP luminescence, 24 h; with zVAD 60 µM. AID 1377. viability rescue, % at 10 µM. 0.38% of 220,000 active;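 active = activation, scaled between plate controls, above about 75%, limit read from the data; inactive = activation under that limit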;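 also: 0% = zVAD with DMSO and 100% = DMSO alone without zVAD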
# HSV replic up: increases HSV replication in cells; HSV replication augmentation in cells, fold increase; maximum fold increase; 0.005% of 220,000 active; AID 1956; in the data active = maximum fold increase above about 1.5; tested in PC3 cells
# m-calpain inh: blocks pig calpain II enzyme activity. AID 1236. purified calpain II, fluorogenic peptide substrate, 30 min. inhibition, % at 16 µM. 0.37% of 220,000 active;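 active = inhibition above about 50%, limit read from the data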
# TNF death inh: TNF-alpha cell death inhibition in Jurkat FADD-/- cells; AID 463075; activation (protection from cell death), % at 10 µM; Jurkat FADD-/- TNF necroptosis rescue, ATP luminescence, 24 h; 0 = TNF only, 100 = no-TNF cells; 0.068% of 220,000 active;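 active = activation, meaning protection from cell death, of at least 50% relative to plate controls; inactive = activation below 50%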;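 also: necroptosis triggered by 40 ng/mL TNF-alpha added together with compound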
# * = called active by the depositor; i = inactive; u = inconclusive; x = no result shown. In the library only some 0.77% were active in any assay of this set; here they are far more common.
SMILES,L929 necroptosis,HSV replic up,m-calpain inh,TNF death inh
O=C(c1cccc(COc2ccc(Cl)cc2Cl)c1)N1CCN(c2ccccn2)CC1,0.6,i,69.7*,-2.0
COc1ccc(C(=O)N(C)c2c(C)n(C)n(-c3ccccc3)c2=O)cc1OC,0.4,i,69.9*,1.1
CSc1ccc(CN2CCC(C(=O)NCc3ccc(C)cc3)CC2)cc1,1.8,i,13.9,2.7
O=C(Nc1nccs1)c1cc2c(s1)CCCCC2,6.6,i,5.0,52.5*
N#Cc1cc[n+](CC(=O)c2ccc(NC(=O)c3ccccc3)cc2)cc1,1.1,i,-7.8,0.5
Cn1c(N)c(C(=O)COC(=O)CCC2CCCC2)c(=O)n(C)c1=O,0.6,i,79.7*,1.0
Fc1ccc(CNc2nc(-c3ccccc3)nc3ccccc23)cc1,-0.7,i,54.5*,-0.3
Cc1ccccc1CNc1nnnn1C,1.4,i,-9.1,0.6
Cc1ccsc1/C=N/Nc1ncnc2nc[nH]c12,64.2,i,-0.1,-6.8
O=C(N/C(=C\c1cccc([N+](=O)[O-])c1)C(=O)N(CCO)CCO)c1ccco1,3.3,i,-21.1,-1.2
O=C(Nc1ccc(Cl)cn1)Nc1ccccc1Cl,72.7,i,-9.7,2.4
COc1cccc(C(=O)NN2C(=S)N(c3ccccc3)C(=O)C2CC(N)=O)c1 (stereo unspecified),0.0,i,-3.8,6.2
O=C(Cn1cnc2ccc(Br)cc2c1=O)c1cccs1,0.7,i,29.7,73.6*
CC1(C)CNC(=O)c2sc(NC(=O)c3ccccc3Cl)nc2C1,1.3,i,-2.3,-0.2
CCN1CCN(Cc2ccc(NC(=O)c3ccc(C)c(NC(=O)c4ccc5n[nH]nc5c4)c3)cc2C(F)(F)F)CC1,71.8,i,-16.4,2.5
O=C(CCn1c(=O)[nH]c2ccsc2c1=O)NCc1ccc(F)cc1,2.2,i,51.8*,1.6
Cn1c(N)c(C(=O)COC(=O)C2(c3ccc(F)cc3)CCCC2)c(=O)n(C)c1=O,1.3,i,76.0*,-0.4
Cc1ccc(NC2OC(CO)C(O)C2O)cc1[N+](=O)[O-] (stereo unspecified),x,i,84.9*,-0.5
N#CCCn1cc(C(=O)N2CCCCC2)c(-c2ccc([N+](=O)[O-])cc2)n1,4.3,i,12.9,-0.2
CC(C)COC(=O)Cn1cnc2ccc(Br)cc2c1=O,0.9,x,-22.5,56.9*
c1ccc2c(-c3[nH]ncc3CNCCCn3ncc4ccccc43)cccc2c1,0.1,i,-19.1,1.3
CC(=O)c1sccc1NC(=O)c1ccccc1C(=O)O,-0.2,i,16.9,0.5
O=C(NN1C(=O)C2C3c4ccccc4C(c4ccccc43)C2C1=O)C1CC1 (stereo unspecified),0.6,i,9.0,0.1
O=C(Nc1ccc(-c2nnn(CC(=O)N3CCN(C(=O)c4ccco4)CC3)n2)cc1)c1ccccc1F,74.0,i,-58.2,3.7
O=S(=O)(Nc1ccc(-n2cccc2)cc1)c1ccc(Cl)cc1Cl,0.3,i,65.3*,-0.6
SMILES,L929 necroptosis,HSV replic up,m-calpain inh,TNF death inh
CSc1cccc(NC(=S)Nc2cc(C)ccc2C)c1,-0.2,i,-9.8,-13.1
CC[C@H](C)[C@H](NC(N)=O)C(=O)Nc1ccc(NC(C)=O)cc1,-0.7,i,-12.1,0.3
COC(=O)[C@H](C)NC(=O)Nc1ccc(OC)c(OC)c1,0.1,i,-21.7,-1.9
COCCNS(=O)(=O)c1ccc(SC)cc1,0.3,i,2.5,50.2*
O=C(NCc1ccccc1Cl)C1CCCN(c2nc3ccsc3c(=O)s2)C1 (stereo unspecified),2.3,i,52.8*,-0.2
O=C(O)c1ccc(NC2=C(Cl)C(=O)c3ccccc3C2=O)cc1,9.0,i,58.0*,-28.9
CSC1=C(C#N)C(c2ccccc2Cl)C(C(C)=O)=C(C)N1 (stereo unspecified),-0.3,i,-12.7,-2.7
Cc1ccc(-c2nc(NCc3ccco3)c3ccccc3n2)cc1,0.3,i,60.6*,0.8
COCCn1c(CN2CCN(C)CC2)nc2c1c(=O)n(C)c(=O)n2C,1.4,i,85.1*,0.7
Oc1ccc(Br)cc1C=Nc1ccc(Cl)cc1,-0.5,i,93.7*,-12.2
CCCCN(CCCC)C(=O)/C=C/c1cccc([N+](=O)[O-])c1,-0.2,i,62.1*,0.0
Fc1cccc(Cn2cc(C(=S)N3CCCCC3)c3ccccc32)c1,-0.4,i,65.8*,-3.0
COc1cccc(/C=C/C(=O)OCC(=O)NCCc2ccccc2)c1,2.1,i,-35.4,0.6
CC1(C)C(C=C(Cl)Cl)C1C(=O)Nc1ccc([N+](=O)[O-])cc1 (stereo unspecified),1.3,i,52.7*,0.0
CC(=O)Nc1cccc(C(=O)OC(C(=O)c2ccc(C)c(C)c2)c2ccccc2)c1 (stereo unspecified),83.2*,i,-8.0,-9.3
C=CCOC(=O)C1=C(C)NC(SCC(=O)Nc2nccs2)=C(C#N)C1c1ccc(Cl)cc1 (stereo unspecified),0.7,u,36.4,2.1
O=c1cc(CSc2nc3ccccc3[nH]2)c2ccccc2[nH]1,0.8,i,-9.6,0.4
Cc1ccc(NC(=O)c2cc(N3C(=O)C4CCCCC4C3=O)ccc2N2CCOCC2)cc1 (stereo unspecified),21.1,i,67.8*,2.5
CC1(CO)COC(c2ccccc2)=N1 (stereo unspecified),-0.4,i,3.5,0.2
COc1cccc(NC(=O)CN(C)CC(=O)Nc2ccc(Cl)cc2[N+](=O)[O-])c1,-0.2,i,55.1*,1.6
O=C1C(Cl)=C(Nc2ccccc2)C(=O)c2ccccc21,1.6,i,43.0,-1.9
NS(=O)(=O)c1ccc(CCNCc2cc(Br)ccc2OCc2ccccc2F)cc1,1.3,i,52.6*,-0.5
Cc1ccc(-c2ccc([C@H]3[C@@H]4C=CCC[C@@]4(C)C(=O)N3Cc3ccccc3)c(F)c2)cc1,0.4,i,66.3*,1.0
O=C(Nc1nccs1)c1ccc(Cl)s1,96.1*,i,-6.8,24.6
O=C(CSc1nnc(-c2ccc(F)cc2)o1)N1CCN(C(=O)c2ccco2)CC1,2.5,i,-8.0,-3.8
SMILES,L929 necroptosis,HSV replic up,m-calpain inh,TNF death inh
CN(c1cccc(NC(=O)c2ccc(N(C)S(=O)(=O)c3ccccc3)cc2)c1)S(C)(=O)=O,0.6,i,24.3,-4.4
Cn1c(N)c(C(=O)COC(=O)C2CCC(C(C)(C)C)CC2)c(=O)n(C)c1=O (stereo unspecified),-0.7,i,109.9*,-0.3
FC(F)(F)c1nnc2ccc(NCc3ccccc3)nn12,-0.1,i,91.8*,-2.7
CN(C)S(=O)(=O)Oc1ccc(C(=O)Nc2cccc(Cl)c2)cc1,64.2,i,4.4,4.0
CCC(C(=O)Nc1cccc(C(=O)O)c1C)c1ccccc1 (stereo unspecified),1.3,i,5.6,0.7
O=C(c1cc(COc2c(F)cccc2F)on1)N1CCC(c2ccccc2Cl)C1 (stereo unspecified),0.6,i,55.1*,2.6
CCOc1ccccc1C(=O)N1c2ccccc2Sc2ccccc21,0.1,i,55.1*,-2.9
COc1ccc(/C(N)=N/OC(=O)Cc2ccccc2[N+](=O)[O-])cc1,x,i,56.7*,2.0
N=c1n(Cc2ccccc2)c2ccccc2n1CC(O)COc1ccc(Cl)cc1Cl (stereo unspecified),-2.8,i,52.0*,-14.5
